# PubChem BioAssay (Tox21)
# Values without a mark were called inactive. Records with an inconclusive call do not appear. Entries that show only a call come without a potency. The source made the active and inactive calls. Unless noted, calls follow the shape of the dose curve; as a rule, active = well fitted curve in the direction sought with a large enough effect in the repeat runs; inconclusive = weak or mixed curves; inactive = no such curve, though single readings can be large; an effect the other way counts as inactive or inconclusive.
# Experiments:
# [1] = target: Nuclear receptor subfamily 1 group I member 3 (Homo sapiens) (UniProt Q14994); assay: qHTS assay to identify small molecule antagonists of the constitutive androstane receptor (CAR) signaling pathway (AID 1224838);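 also: HepG2 cells stably expressing hCAR with CYP2B6 luciferase reporter stimulated by CITCO; nearly all actives have a fitted effect of over 40% in size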
# Summary of the method: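 Reporter luminescence was quantified after 24 h exposure of hCAR/CYP2B6-2.2kb double-stable HepG2 cells to compounds at 15 concentrations in the presence of 50 nM CITCO final.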
# [2] = target: Nuclear receptor subfamily 1 group I member 3 (Homo sapiens) (UniProt Q14994); assay: qHTS assay to identify small molecule agonists of the constitutive androstane receptor (CAR) signaling pathway (AID 1224839); also: nearly all actives have a fitted effect of over 15% in size; also: potency is read from the fitted curve at half-maximal effect
# Summary of the method: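 A 15-concentration quantitative screen uses HepG2 cells co-transfected stably with human CAR and CYP2B6-2.2kb reporter. Treatment lasts 24 h with 0.75 uM PK11195 final present; ONE-Glo luminescence is the signal.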
# [3] = qHTS assay to identify small molecule antagonists of the estrogen related receptor signaling pathway with the pleiotropic PPARgamma coactivator (PGC) from Tox21 10K library - cell viability counter screen (AID 1224840; active = well fitted cell-killing curve with a large enough effect in the repeat runs, not every such curve was filed as active; also: nearly all actives have a fitted effect of over 40% in size; also: potency is read from the fitted curve at half-maximal effect)
# Summary of the method: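 Here the PGC/ERR cells serve as a cytotoxicity control: they are exposed to compounds for 17.5 hours at 37 C, and live-cell signal is quantified using CellTiter-Fluor fluorescence.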
# [4] = qHTS assay to identify small molecule agonists of the estrogen related receptor signaling pathway with the pleiotropic PPARgamma coactivator (PGC) from Tox21 10K library (AID 1224842); also: nearly all actives have a fitted effect of over 15% in size
# Summary of the method: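 PGC/ERR reporter cell line, 2,000 cells per well, incubated 6 h at 37 C before 23 nL compound in DMSO was added. After 18 h at 37 C, One-Glo luminescence read following 30 min at room temperature.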
# [5] = target: Thyrotropin receptor (Homo sapiens) (UniProt P16473); assay: qHTS assay to identify small molecule agonists of the thyroid stimulating hormone receptor (TSHR) signaling pathway (AID 1224843; calls by dose curve; also: nearly all actives have a fitted effect of over 45% in size)
# Summary of the method: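 TSHR-HEK293 cells in agonist mode, 30 min room-temperature step, then cAMP measured by competitive HTRF (cAMP-d2 with anti-cAMP cryptate) after 1 h at room temperature. Tested at 15 concentrations in triplicate.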
# [6] = qHTS assay to identify small molecule agonists of the hypoxia (HIF-1) signaling pathway - cell viability counter screen (AID 1224844; calls by dose curve; also: nearly all actives have a fitted effect of over 50% in size; also: potency is read from the fitted curve at half-maximal effect)
# Summary of the method: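 Multiplexed with the HRE beta-lactamase assay, this viability read used CellTiter-Glo luminescence (30 min, RT) on HRE-bla ME-180 cells treated 17 hrs with compounds in 0.5% dialyzed FBS medium.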
# [7] = qHTS assay to identify small molecule agonists of H2AX (AID 1224845; active = well fitted activation curve with a large enough effect in the signal ratio in the repeat runs, not every such curve was filed as active; the % refers to the signal ratio)
# Summary of the method: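 Wild-type CHO-K1 cells, plated overnight, exposed 3hr at 37C to 15 concentrations (0.76% DMSO final). Lysed, then HTRF anti-pH2AX (S139) cryptate and anti-H2AX-d2 antibodies, 24 hr room temperature; 665/620 nm emission read.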
# [8] = qHTS assay to identify small molecule antagonists of the estrogen related receptor (ERR) signaling pathway from Tox21 library (AID 1224848); also: nearly all actives have a fitted effect of over 50% in size; also: potency is read from the fitted curve at half-maximal effect
# Summary of the method: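 ERR reporter cell line (from NTP) seeded 2,000 cells/well, rested 6 h at 37 C/5% CO2, then pin-dosed with compounds in DMSO. After 18 h at 37 C, ONE-Glo added; luminescence read after 30 min at room temperature.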
# [9] = qHTS assay to identify small molecule agonists of the estrogen related receptor (ERR) signaling pathway from Tox21 library (AID 1224849; calls by dose curve; also: nearly all actives have a fitted effect of over 15% in size); settings: ERR reporter cell line, ONE-Glo luciferase, 18 h; at 92.4 µM (top of the series) unless noted
# Summary of the method: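 Six hours post-seeding at 37 C/5% CO2, ERR cells receive DMSO-solubilised compounds; after 18 h at 37 C, ONE-Glo reagent is applied and luminescence recorded.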
# [10] = qHTS RealTime-Glo MT Cell Viability Assay in HEK293 cells - 32 hour (AID 1224868); also: nearly all actives have a fitted effect of over 50% in size; also: potency is read from the fitted curve at half-maximal effect
# Summary of the method: (§1)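 HEK293 cells seeded with NanoLuc/prosubstrate reagent, rested 5 h at 37 C, then dosed and kept at 37 C up to 40 h. Nonlytic real-time luminescence from viable cells read at 0, 8, 16, 24, 32 and 40 h.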
# [11] = A CellTox Green Cytotoxicity Assay to monitor cytotoxicity in HEK293 cells - 0 hour (AID 1224869); also: nearly all actives have a fitted effect of over 50% in size
# Summary of the method: (§2)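 Seeding of HEK293 cells together with cytotoxicity dye preceded a 5 h incubation at 37 C/5% CO2. Test compounds in DMSO were then added and fluorescence monitored across 40 h.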
# [12] = A CellTox Green Cytotoxicity Assay to monitor cytotoxicity in HEK293 cells - 40 hour (AID 1224871); also: nearly all actives have a fitted effect of over 45% in size; also: potency is read from the fitted curve at half-maximal effect
# Summary of the method: as §2
# [13] = qHTS RealTime-Glo MT Cell Viability Assay in HEK293 cells - 16 hour (AID 1224872); also: nearly all actives have a fitted effect of over 50% in size; also: potency is read from the fitted curve at half-maximal effect
# Summary of the method: as §1
# [14] = qHTS RealTime-Glo MT Cell Viability Assay in HEK293 cells - 40 hour (AID 1224874); settings: RealTime-Glo luminescence; max response: stronger effect = lower value; also: nearly all actives have a fitted effect of over 50% in size; also: potency is read from the fitted curve at half-maximal effect
# Summary of the method: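 Tox21 screen in HEK293 using RealTime-Glo MT chemistry, with cells and reagent co-dispensed. Luminescence proportional to viable cell number was captured at intervals during 40 h compound exposure at 37 C.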
# [15] = qHTS assay to identify small molecule antagonists of the estrogen related receptor signaling pathway with the pleiotropic PPARgamma coactivator (PGC) from Tox21 10K library (AID 1224841; call rule not given here; also: potency is read from the fitted curve at half-maximal effect)
# Summary of the method: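 Each well held 2,000 PGC/ERR cells, pre-incubated six hours (37 C, 5% CO2). Test substances in DMSO were added by pin tool and left for 18 h at 37 C before luciferase detection by One-Glo.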
# [16] = qHTS assay to identify small molecule agonists of H2AX - cell viability counter screen (AID 1224847; calls by dose curve; also: top concentration of the series differs between compounds; nearly all actives have a fitted effect of over 30% in size)
# Summary of the method: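 We seed wild-type CHO-K1 cells overnight, treat them for 3 hr at 37C with compounds in 15-concentration series, and quantify remaining viability by CellTiter-Glo luminescence.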
# [17] = qHTS RealTime-Glo MT Cell Viability Assay in HepG2 cells - 24 hour (AID 1224867); also: nearly all actives have a fitted effect of over 50% in size; also: potency is read from the fitted curve at half-maximal effect
# Summary of the method: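 HepG2 cells (600/well) were dispensed with RealTime-Glo reagents, incubated 5 h at 37 °C, then treated with compounds in DMSO for up to 40 h. Nonlytic NanoLuc luminescence reflecting viable cells was read at each stated time point.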
# [18] = qHTS RealTime-Glo MT Cell Viability Assay in HepG2 cells - 40 hour (AID 1224870); also: nearly all actives have a fitted effect of over 50% in size
# Summary of the method: (§3)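 HepG2 cells (600/well) mixed with RealTime-Glo MT reagent, settled 5 h at 37 C/5% CO2 before compound addition. Nonlytic NanoLuc luminescence from viable-cell prosubstrate reduction read repeatedly during 40 h treatment at 37 C.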
# [19] = qHTS RealTime-Glo MT Cell Viability Assay in HepG2 cells - 8 hour (AID 1224873); also: nearly all actives have a fitted effect of over 55% in size
# Summary of the method: as §3
# [20] = qHTS assay to identify small molecule agonists of the hypoxia (HIF-1) signaling pathway (AID 1224846; active = well fitted activation curve with a large enough effect in the signal ratio in the repeat runs, not every such curve was filed as active; the % refers to the signal ratio)
# Summary of the method: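 Hypoxia-pathway activation was scored as increased beta-lactamase from an HRE-controlled reporter in ME-180 cells; plated at 2,000 cells per well with 0.5% dialyzed FBS, they were exposed 17 hrs to compounds and then given CCF4-AM.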
# Chain of Thyrotropin receptor (Homo sapiens) (P16473 whole entry, looked up): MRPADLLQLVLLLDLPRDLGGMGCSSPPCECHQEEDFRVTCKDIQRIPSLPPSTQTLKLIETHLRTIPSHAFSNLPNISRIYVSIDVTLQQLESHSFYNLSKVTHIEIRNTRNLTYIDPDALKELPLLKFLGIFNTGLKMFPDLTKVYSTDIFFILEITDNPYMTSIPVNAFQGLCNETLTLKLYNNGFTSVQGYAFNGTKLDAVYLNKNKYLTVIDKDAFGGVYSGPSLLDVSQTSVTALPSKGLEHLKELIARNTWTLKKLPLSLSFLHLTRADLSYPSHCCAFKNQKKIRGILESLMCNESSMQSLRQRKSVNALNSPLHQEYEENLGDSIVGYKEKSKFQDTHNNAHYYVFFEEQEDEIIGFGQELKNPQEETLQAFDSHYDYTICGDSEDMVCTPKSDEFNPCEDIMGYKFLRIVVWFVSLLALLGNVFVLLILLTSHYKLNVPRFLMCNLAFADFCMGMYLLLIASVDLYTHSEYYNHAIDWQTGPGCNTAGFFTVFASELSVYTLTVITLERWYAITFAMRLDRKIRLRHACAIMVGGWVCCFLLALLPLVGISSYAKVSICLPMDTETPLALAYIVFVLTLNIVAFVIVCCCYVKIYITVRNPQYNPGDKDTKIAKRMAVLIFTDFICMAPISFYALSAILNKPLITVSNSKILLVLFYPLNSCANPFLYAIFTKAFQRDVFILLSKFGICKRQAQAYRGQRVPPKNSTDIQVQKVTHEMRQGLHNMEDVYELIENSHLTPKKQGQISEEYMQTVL
# Chain of Nuclear receptor subfamily 1 group I member 3 (Homo sapiens) (Q14994 whole entry, looked up): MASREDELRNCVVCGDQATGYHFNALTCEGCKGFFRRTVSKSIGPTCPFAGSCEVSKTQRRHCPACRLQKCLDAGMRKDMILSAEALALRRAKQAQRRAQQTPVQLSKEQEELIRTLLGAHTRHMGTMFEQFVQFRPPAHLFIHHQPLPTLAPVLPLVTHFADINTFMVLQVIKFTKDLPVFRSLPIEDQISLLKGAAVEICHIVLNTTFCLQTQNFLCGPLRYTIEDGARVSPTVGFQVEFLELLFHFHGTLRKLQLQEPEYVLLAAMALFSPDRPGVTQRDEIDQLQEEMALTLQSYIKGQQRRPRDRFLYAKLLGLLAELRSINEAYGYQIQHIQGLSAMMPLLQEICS
compound,measurement,setting,value
C=CCc1cc(S(=O)(=O)c2ccc(O)c(CC=C)c2)ccc1O,Potency,[1],inactive
same,Potency,[2],inactive
same,Potency,[3],inactive
same,Potency,[4],inactive
same,Potency,[5],inactive
same,Potency,[6],inactive
same,Potency,[7],inactive
same,Potency,[8],61.1 µM (active)
same,"activity change, positive = activation",[9],-45.3%
same,Potency,[10],27.5 µM (active)
same,Potency,[11],inactive
same,Potency,[12],inactive
same,Potency,[13],27.5 µM (active)
same,Potency,[14],24.5 µM (active)
C=Cc1ccncc1,Potency,[1],inactive
same,Potency,[2],inactive
same,Potency,[3],inactive
same,Potency,[15],inactive
same,Potency,[4],inactive
same,Potency,[5],inactive
same,Potency,[6],inactive
same,Potency,[7],inactive
same,Potency,[16],inactive
same,Potency,[8],inactive
same,"activity change, positive = activation",[9],4.99%
same,Potency,[17],inactive
same,Potency,[10],inactive
same,Potency,[18],inactive
same,Potency,[12],inactive
same,Potency,[13],inactive
same,Potency,[19],inactive
same,max response,[14],-1.15%
CC1(C)[C@H]2CC[C@]1(C)C(=O)C2,Potency,[1],inactive
same,Potency,[2],inactive
same,Potency,[3],inactive
same,Potency,[15],inactive
same,Potency,[4],inactive
same,Potency,[5],inactive
same,Potency,[6],inactive
same,Potency,[7],inactive
same,Potency,[20],inactive
same,Potency,[16],inactive
same,Potency,[8],inactive
same,"activity change, positive = activation",[9],6.28%
same,Potency,[17],inactive
same,Potency,[10],inactive
same,Potency,[11],inactive
same,Potency,[18],inactive
same,Potency,[13],inactive
same,Potency,[19],inactive
same,max response,[14],16%
Cc1cccc2c1ccc1ccccc12,Potency,[1],inactive
same,Potency,[2],61.1 µM (active)
same,Potency,[3],inactive
same,Potency,[4],inactive
same,Potency,[6],inactive
same,Potency,[7],inactive
same,Potency,[16],inactive
same,Potency,[8],24.3 µM (active)
same,"activity change, positive = activation",[9],-38.7%
same,Potency,[17],inactive
same,Potency,[10],inactive
same,Potency,[11],inactive
same,Potency,[18],inactive
same,Potency,[13],inactive
same,Potency,[19],inactive
same,max response,[14],-16.2%
CCCCCCCCc1ccc(Nc2ccc(CCCCCCCC)cc2)cc1,Potency,[1],inactive
same,Potency,[2],inactive
same,Potency,[3],inactive
same,Potency,[15],11.9 µM (active)
same,Potency,[4],inactive
same,Potency,[5],inactive
same,Potency,[6],inactive
same,Potency,[7],inactive
same,Potency,[20],inactive
same,Potency,[16],inactive
same,Potency,[8],inactive
same,"activity change, positive = activation",[9],-4.1% [at 42.5 µM]
same,Potency,[17],inactive
same,Potency,[10],inactive
same,Potency,[11],inactive
same,Potency,[18],inactive
same,Potency,[12],inactive
same,Potency,[13],inactive
same,Potency,[19],inactive
same,max response,[14],-0.6%
Cn1ccnc1,Potency,[1],inactive
same,Potency,[2],inactive
same,Potency,[3],inactive
same,Potency,[15],inactive
same,Potency,[4],inactive
same,Potency,[5],inactive
same,Potency,[6],inactive
same,Potency,[7],inactive
same,Potency,[16],inactive
same,Potency,[8],inactive
same,"activity change, positive = activation",[9],1.09%
same,Potency,[17],inactive
same,Potency,[10],inactive
same,Potency,[18],inactive
same,Potency,[13],inactive
same,max response,[14],9.06%
[Cl][Sc]([Cl])[Cl],Potency,[1],inactive
same,Potency,[2],inactive
same,Potency,[3],inactive
same,Potency,[4],inactive
same,Potency,[5],inactive
same,Potency,[6],inactive
same,Potency,[7],inactive
same,Potency,[16],inactive
same,Potency,[8],inactive
same,"activity change, positive = activation",[9],0.963%
same,Potency,[17],inactive
same,Potency,[10],inactive
same,Potency,[11],inactive
same,Potency,[18],inactive
same,Potency,[12],inactive
same,Potency,[13],inactive
same,Potency,[19],inactive
same,max response,[14],-3.01%
Clc1cccc(Cl)n1,Potency,[1],inactive
same,Potency,[2],inactive
same,Potency,[3],inactive
same,Potency,[15],inactive
same,Potency,[4],inactive
same,Potency,[6],inactive
same,Potency,[7],inactive
same,Potency,[20],inactive
same,Potency,[16],inactive
same,Potency,[8],inactive
same,"activity change, positive = activation",[9],0.024%
same,Potency,[17],inactive
same,Potency,[10],inactive
same,Potency,[11],inactive
same,Potency,[18],inactive
same,Potency,[12],inactive
same,Potency,[13],inactive
same,Potency,[19],inactive
same,max response,[14],3.2%
CN1CCN(CCCN2c3ccccc3Sc3ccc(C(F)(F)F)cc32)CC1,Potency,[1],inactive
same,Potency,[2],inactive
same,Potency,[3],29.8 µM (active)
same,Potency,[15],29.8 µM (active)
same,Potency,[4],inactive
same,Potency,[5],inactive
same,Potency,[6],16.9 µM (active)
same,Potency,[7],inactive
same,Potency,[8],33.5 µM (active)
same,"activity change, positive = activation",[9],-69.1% [at 42.5 µM]
same,Potency,[17],23.9 µM (active)
same,Potency,[10],23.9 µM (active)
same,Potency,[11],inactive
same,Potency,[12],26.8 µM (active)
same,Potency,[13],21.3 µM (active)
same,Potency,[14],23.9 µM (active)
COC(=O)c1ccc([N+](=O)[O-])cc1,Potency,[1],inactive
same,Potency,[2],inactive
same,Potency,[3],inactive
same,Potency,[4],inactive
same,Potency,[5],inactive
same,Potency,[6],inactive
same,Potency,[7],inactive
same,Potency,[20],inactive
same,Potency,[16],inactive
same,Potency,[8],inactive
same,"activity change, positive = activation",[9],1.35%
same,Potency,[17],inactive
same,Potency,[10],inactive
same,Potency,[11],inactive
same,Potency,[18],inactive
same,Potency,[12],inactive
same,Potency,[13],inactive
same,Potency,[19],inactive
same,max response,[14],-4.75%
COc1cc(OC)nc(NC(=O)NS(=O)(=O)Nc2ccccc2C(=O)N(C)C)n1,Potency,[1],inactive
same,Potency,[2],inactive
same,Potency,[3],inactive
same,Potency,[15],inactive
same,Potency,[4],inactive
same,Potency,[5],inactive
same,Potency,[6],inactive
same,Potency,[7],inactive
same,Potency,[20],inactive
same,Potency,[16],inactive
same,Potency,[8],inactive
same,"activity change, positive = activation",[9],-7.75%
same,Potency,[17],inactive
same,Potency,[10],inactive
same,Potency,[11],inactive
same,Potency,[18],inactive
same,Potency,[12],inactive
same,Potency,[13],inactive
same,Potency,[19],inactive
same,max response,[14],6.33%
CC(C)C(=O)C(C)C,Potency,[1],inactive
same,Potency,[2],inactive
same,Potency,[3],inactive
same,Potency,[15],inactive
same,Potency,[4],inactive
same,Potency,[5],inactive
same,Potency,[6],inactive
same,Potency,[7],inactive
same,Potency,[16],inactive
same,Potency,[8],inactive
same,"activity change, positive = activation",[9],1.37%
same,Potency,[17],inactive
same,Potency,[10],inactive
same,Potency,[11],inactive
same,Potency,[18],inactive
same,Potency,[13],inactive
same,max response,[14],8.37%
